Measured values published in PubChem BioAssay (Tox21).
Unmarked numbers belong to inactive results. Calls come from the whole dose curve.
% is set by controls: 0 for no effect and ±100 for the full control effect.

Assay: G protein-coupled receptor (GPCR) small molecule agonists, calcium flux assay: HEK293 wild type cell line counter screen (AID 1920065)
Settings: HEK293 WT calcium flux, fluorescence, agonist mode; series mostly up to 57.6 µM; activation: at the top concentration
Text: U.S. Tox21 Program National Center for Advancing Translational Sciences [NCATS] Division of Preclinical Innovation [DPI] U.S. Environmental Protection Agency [EPA] National Institutes of Environmental Health Sciences [NIEHS] National Toxicology Program [NTP] U.S. Food and Drug Administration [FDA] Assay overview: The increased intracellular calcium release that occurred upon G protein-coupled receptor (GPCR) activation led to the frequent use of calcium flux assays to detect GPCR activation. For the purpose of studying and screening compounds that may activate GPCR, receptor-overexpressing models were typically generated using Hek293 wild-type (WT) cells. In order to eliminate the compounds that may have induced calcium release for non-specific activation, a counter-assay utilizing calcium flux on Hek293 WT cells was performed. The data were formulated in order to serve as a control for any calcium flux detection utilizing Hek293 cells with either GPCR overexpression or gene modification. The procurement of Hek293 WT cells from ATCC. Fluorescence intensity can be utilized to determine the activation of the compound in a calcium flux assay. As a counter control, this cell line was utilized to screen the Tox21 10K compound library.
Assay Protocol Summary: Hek293 cells were dispensed at 1500cells/4uL/well in 1536-well black wall/clear bottom plates using a multidrop dispenser. After the assay plates were incubated at a 37 C/5% CO2 incubator for 18 hours, 4 uL of Calcium Dye Solution was added to each well. The plates were incubated at 37 C for 1 hour. For agonist mode, 23 nL of compounds dissolved in DMSO, positive control (ATP) or DMSO only was transferred to the assay plate by a pin tool station. The fluorescence intensity in the plates was measured using FDSS 7000EX kinetic plate reader with a filter set of Ex/Em=480/540 for 3 min at 1 sec intervals. Each test compound was measured at 15 concentrations and in triplicates.
With `CC(C)(C)c1cc(C=O)cc(C(C)(C)C)c1O` the “activation” value was 0.903% [at 26.5 µM]. With `Cc1ccnc(N)c1` the “activation” value was 0.658%. In the case of `C/C=C/C(=O)CC`, the activation is reported as 0.719% [at 11.8 µM]. For `CC(C)(C)C(=O)OCOC(=O)[C@@H]1N2C(=O)[C@@H](NC(=O)[C@H](N)c3ccccc3)[C@H]2SC1(C)C`, the “activation” value was 1.89% [at 26.5 µM]. With `CCOC(=N)CC(=O)OCC` the “activation” value was 0.0452%. With `OCCN1C[C@H](O)[C@@H](O)[C@H](O)[C@H]1CO` the “activation” value was -1.19% [at 26.5 µM]. For `CC1OC(=O)C(C)OC1=O` (stereo not given), the “activation” value was 0.41%. With `O=C1c2ccccc2C(=O)C1c1nc2ccccc2c(Br)c1O` the “activation” value was 0.736%. In the case of `CC(C)NCC(O)c1ccc2ccccc2c1` (stereo not given), the “activation” value is reported as 0.0272% [at 26.5 µM]. In the case of `Nc1ccc(S(=O)(=O)Nc2ccccc2)cc1`, the “activation” value is reported as -0.0899% [at 26.5 µM]. With `Cc1cc(C)c(NC(=O)CN(CC(=O)O)CC(=O)O)c(C)c1Br` the “activation” value was 0.268% [at 26.5 µM]. With `N#Cc1ccc(CC(=O)c2cccc(C(F)(F)F)c2)cc1` the “activation” value was -1.3%. In the case of `CC[N+]1(CC)CCC(=C(c2ccccc2)c2ccccc2)C1C` (stereo not given), the “activation” value is reported as -0.234% [at 26.5 µM]. In the case of `COc1ccc(N)c([N+](=O)[O-])c1`, the “activation” value is reported as -0.45%. For `CC(C)(C)NCC(O)COc1cccc2c1CCC(=O)N2` (stereo not given), the “activation” value was 0.283% [at 26.5 µM]. With `Cc1c(Cl)cccc1Nc1ccccc1C(=O)O` the “activation” value was -1.04% [at 26.5 µM]. In the case of `CC(N)C(=O)OC(C)(C)Cc1ccc(Cl)cc1` (stereo not given), the “activation” value is reported as -0.491% [at 26.5 µM]. With `COc1ccccc1OCC(O)COC(N)=O` (stereo not given) the “activation” value was -0.378% [at 26.5 µM]. For `COc1cc(OC)cc(OC)c1`, the “activation” value was -0.0292% [at 26.5 µM]. For `Nc1ccc2cc(S(=O)(=O)O)ccc2c1`, the “activation” value was -1.74%. In the case of `O=C(O)c1cc(Cl)cc([N+](=O)[O-])c1Cl`, the “activation” value is reported as -0.0588%. For `Cc1cc(N)c(S(=O)(=O)O)cc1Cl`, the “activation” value was -0.0803%. For `COCCC(=O)OC`, the “activation” value was 0.793%. For `C=CC(C)(CCC=C(C)C)OC(=O)c1ccccc1` (stereo not given), the “activation” value was 0.911%. With `C[C@]1(Cn2ccnn2)[C@H](C(=O)O)N2C(=O)C[C@H]2S1(=O)=O` the “activation” value was -0.28% [at 26.5 µM]. With `C[C@]12C=CC(=O)C=C1[C@@H](F)C[C@@H]1[C@@H]2[C@@H](O)C[C@@]2(C)[C@H]1CC[C@]2(O)C(=O)CO` the “activation” value was 0.0902% [at 26.5 µM]. With `Cc1cccc(C)c1NC(=O)c1ccc(N)cc1` the “activation” value was -0.119% [at 26.5 µM]. For `CCC(C)C(=O)OC` (stereo not given), the “activation” value was -0.124%. For `CN(C)CCOC1=Cc2ccccc2Sc2ccc(Cl)cc21`, the “activation” value was 2.1% [at 26.5 µM]. With `O=C1CCCC(=O)C1` the “activation” value was 0.192%. With `CNS(=O)(=O)CCc1ccc2[nH]cc(C3CCN(C)CC3)c2c1` the “activation” value was -0.105% [at 26.5 µM]. With `Cc1ccc2ccccc2n1` the “activation” value was 0.594%. With `CCOC(=O)Cc1cccc2ccccc12` the “activation” value was -0.126%. With `NC1CCN(c2nc3c(cc2F)c(=O)c(C(=O)O)cn3-c2ccc(F)cc2F)C1` (stereo not given) the “activation” value was -0.476% [at 26.5 µM]. For `N#CCc1ccccc1[N+](=O)[O-]`, the “activation” value was -0.0282%. For `CN(C)CCN1CCOCC1`, the “activation” value was -2.33%. With `CCCCOCC` the “activation” value was 0.856%. With `O=NN(CCCl)C(=O)NC1CCCCC1` the “activation” value was -0.0739% [at 26.5 µM]. For `CCCCCCCC/C=C\CCCCCCCC(=O)OC[C@@H](O)[C@H]1OC[C@H](O)[C@H]1O`, the “activation” value was -0.773%. In the case of `CCCCCCCCCCCCCOP(=O)(O)O`, the “activation” value is reported as -0.419%.
